Test results from PubChem BioAssay (Tox21).
Inconclusive results are not listed. A call without a number means that no potency is given here. Unmarked numbers belong to inactive results. The source made the active and inactive calls. Calls come from the whole dose curve; as a rule, active = well fitted curve in the direction sought with a large enough effect in the repeat runs; inconclusive = weak or mixed curves; inactive = no such curve, though single readings can be large; an effect the other way counts as inactive or inconclusive.

Legend:
[1] = qHTS RealTime-Glo MT Cell Viability Assay in HEK293 cells - 16 hour (AID 1224872); note: nearly all actives have a fitted effect of over 50% in size; note: potency is the fitted concentration of half-maximal effect
In short: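 Tox21 10K qHTS, HEK293, 600 cells/well, RealTime-Glo reagent co-dispensed with cells; 5 h preincubation, compound by pintool, 37 C, luminescence at 0–40 h.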

[2] = qHTS RealTime-Glo MT Cell Viability Assay in HepG2 cells - 8 hour (AID 1224873); note: nearly all actives have a fitted effect of over 55% in size
In short: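 HepG2 cells (600/well) mixed with RealTime-Glo MT reagent, settled 5 h at 37 C/5% CO2 before compound addition. Nonlytic NanoLuc luminescence from viable-cell prosubstrate reduction read repeatedly during 40 h treatment at 37 C.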

[3] = A CellTox Green Cytotoxicity Assay to monitor cytotoxicity in HEK293 cells - 24 hour (AID 1224875); note: series mostly up to about 77 µM; nearly all actives have a fitted effect of over 45% in size
In short: (§1)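 Each value comes from one timepoint of a single continuous run in which HEK293 cells with CellTox Green were exposed to compound for up to 40 h at 37 C, dye fluorescence rising with cell death.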

[4] = A CellTox Green Cytotoxicity Assay to monitor cytotoxicity in HepG2 cells - 16 hour (AID 1224876); note: nearly all actives have a fitted effect of over 45% in size
In short: (§2)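 Continuous culture of HepG2 cells with a membrane-impermeant DNA dye; rising fluorescence marks dead cells. Compound exposure lasted up to 40 h at 37 C, with reads every 8 h from 0 h.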

[5] = qHTS RealTime-Glo MT Cell Viability Assay in HepG2 cells - 32 hour (AID 1224877); note: nearly all actives have a fitted effect of over 55% in size
In short: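 Cells + NanoLuc/prosubstrate dispensed (600 cells/well) → 5 h at 37 C/5% CO2 → compounds in DMSO transferred → 40 h incubation at 37 C, luminescence read at 0, 8, 16, 24, 32, 40 h.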

[6] = A CellTox Green Cytotoxicity Assay to monitor cytotoxicity in HepG2 cells - 24 hour (AID 1224878); note: nearly all actives have a fitted effect of over 45% in size
In short: as §2

[7] = A CellTox Green Cytotoxicity Assay to monitor cytotoxicity in HepG2 cells - 40 hour (AID 1224879); note: nearly all actives have a fitted effect of over 40% in size
In short: as §2

[8] = qHTS RealTime-Glo MT Cell Viability Assay in HEK293 cells - 0 hour (AID 1224880); note: top concentration of the series differs between compounds; nearly all actives have a fitted effect of over 45% in size
In short: (§3)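 qHTS format; HEK293 cells with NanoLuc/prosubstrate reagent, 37 C/5% CO2 for 5 h pre-dosing; compounds 23 nL in DMSO; luminescence at each time point reflects viable cells.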

[9] = A CellTox Green Cytotoxicity Assay to monitor cytotoxicity in HEK293 cells - 32 hour (AID 1224881); note: nearly all actives have a fitted effect of over 40% in size; note: potency is the fitted concentration of half-maximal effect
In short: as §1

[10] = qHTS RealTime-Glo MT Cell Viability Assay in HEK293 cells - 40 hour (AID 1224874); conditions: RealTime-Glo luminescence; max response: stronger effect = lower value; note: nearly all actives have a fitted effect of over 50% in size; note: potency is the fitted concentration of half-maximal effect
In short: as §3

Row | SMILES | Potency [1] | Potency [2] | Potency [3] | Potency [4] | Potency [5] | Potency [6] | Potency [7] | Potency [8] | Potency [9] | max response [10] [%] | Potency [10]
1 | CC1CCCO1 (centres undefined) | inactive | inactive | inactive | inactive | inactive | inactive | inactive | inactive | inactive | – | –
2 | COc1ccc(C(=O)NCc2ccc(OCCN(C)C)cc2)cc1OC | inactive | inactive | inactive | inactive | inactive | inactive | inactive | – | inactive | – | –
3 | CCCCC(CC)COS(=O)(=O)O (centres undefined) | inactive | inactive | – | – | inactive | inactive | inactive | inactive | – | -1.73 | –
4 | Nc1ccc(NC(=O)c2ccc(N)cc2)cc1 | inactive | inactive | inactive | inactive | inactive | inactive | inactive | inactive | inactive | – | –
5 | CCN(Cc1cccc(S(=O)(=O)O)c1)c1ccc(C(=C2C=CC(=[N+](CC)Cc3cccc(S(=O)(=O)O)c3)C=C2)c2ccc(O)cc2S(=O)(=O)[O-])cc1 | inactive | inactive | inactive | inactive | inactive | inactive | inactive | inactive | inactive | – | –
6 | CC(C)C(O)C(C)(C)CO (centres undefined) | 0.899 µM (active) | inactive | inactive | inactive | inactive | inactive | inactive | – | inactive | – | –
7 | O=C(O)c1cccc(Oc2ccccc2)c1 | inactive | inactive | inactive | inactive | inactive | inactive | inactive | inactive | – | – | –
8 | C1=CCC2CC=CC2C1 (centres undefined) | inactive | inactive | inactive | inactive | inactive | inactive | inactive | – | – | – | –
9 | C/C(C=O)=C\c1ccccc1 | inactive | inactive | inactive | inactive | inactive | inactive | inactive | inactive | – | – | –
10 | CC(C)(C)C1(CCc2ccc(Cl)cc2)CO1 (centres undefined) | inactive | inactive | – | inactive | inactive | – | – | inactive | 21.9 µM (active) | -16.7 | –
11 | CCOCCC(=O)OCC | inactive | inactive | inactive | inactive | inactive | inactive | inactive | inactive | inactive | – | –
12 | CC(=O)OCCC1CCCCC1 | inactive | inactive | inactive | – | inactive | – | – | – | inactive | 6.39 | –
13 | CCN(CC)C(=O)N1CCN(C)CC1 | inactive | inactive | inactive | inactive | inactive | inactive | inactive | – | inactive | – | –
14 | CCC(=O)OCc1ccc(OC)cc1 | inactive | inactive | inactive | inactive | inactive | inactive | inactive | inactive | inactive | – | –
15 | C=C(C)C(=O)OCCC(F)(F)C(F)(F)C(F)(F)C(F)(F)C(F)(F)C(F)(F)F | inactive | inactive | inactive | inactive | inactive | inactive | inactive | inactive | inactive | – | –
16 | COc1cc(C(C)=O)ccc1OCCCN1CCC(c2noc3cc(F)ccc23)CC1 | 7.56 µM (active) | inactive | inactive | – | – | – | – | inactive | inactive | – | 10.7 µM (active)
17 | Nc1nc2ccc(OC(F)(F)F)cc2s1 | inactive | inactive | inactive | inactive | inactive | inactive | – | inactive | inactive | – | –
18 | SCCc1cnccn1 | inactive | inactive | inactive | – | inactive | inactive | inactive | inactive | inactive | – | –
19 | CC1=CC[C@@]23C[C@@H]1C(C)(C)[C@@H]2CC[C@H]3C | inactive | inactive | inactive | – | inactive | – | – | – | inactive | 1.49 | –
20 | BrC(Br)C(Br)Br | inactive | inactive | inactive | inactive | inactive | inactive | inactive | inactive | inactive | – | –
21 | COc1cc(NS(=O)(=O)c2ccc(N)cc2)nc(C)n1 | inactive | inactive | inactive | inactive | inactive | inactive | inactive | inactive | inactive | – | –
22 | COc1ccc(C)cc1 | inactive | inactive | inactive | inactive | inactive | inactive | inactive | inactive | – | – | –
23 | CC(=O)N[C@@H](Cc1ccc(O)cc1)C(=O)O | inactive | inactive | inactive | inactive | inactive | inactive | inactive | – | inactive | – | –
24 | C=CCOC(=O)COCCC(C)C | inactive | inactive | inactive | inactive | inactive | inactive | inactive | inactive | inactive | – | –
25 | C[C@@H]1[C@H](O)[C@@H](C)/C=C/C=C\C=C\C=C\C=C\C=C\C=C\[C@H](O[C@@H]2O[C@H](C)[C@@H](O)[C@H](N)[C@@H]2O)C[C@@H]2O[C@](O)(C[C@@H](O)C[C@@H](O)[C@H](O)CC[C@@H](O)C[C@@H](O)CC(=O)O[C@H]1C)C[C@H](O)[C@H]2C(=O)O (stereo in doubt) | inactive | inactive | – | inactive | inactive | inactive | inactive | inactive | – | – | –
